# High-throughput results: PubChem, National Center for Advancing Translational Sciences (NCATS)
# CCT chaperon mod – modulators of cytosolic chaperonin (CCT/TRiC) activity; purified chaperonin ATPase assay, HTRF ADP detection, 30 min; activity change, % (test concentration not listed), hits read low; 360,000 compounds, 0.3% hits; AID 651819; in the data active = activity change below about -30%
#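 Nucleotide hydrolysis assay: TRiC at 20–40 nM final (set by batch activity) with 10 uM ATP, 30 min at 37 °C, in presence of 76 uM compound. Detection by competitive ADP HTRF, 30 min ambient.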
# Sfp PPTase inh – Sfp phosphopantetheinyl transferase inhibition; Biochemical Sfp PPTase activity, qHTS; Potency, µM, for the others: largest response in the series, negative = inhibition, hits mostly inhibitors; 310,000 compounds, 3.5% hits;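 note: the enzyme is Sfp with the accession as filed and its product quenches rhodamine fluorescence; potency is the fitted concentration of half-maximal effect; 0% = enzyme reaction without inhibitor and -100% = no enzyme wells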
#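 After 15 min at room temperature with compound, 15 nM Sfp received 5 uM rhodamine-CoA plus 12.5 uM BHQ-2-ybbR (50 mM Hepes pH 7.6, 10 mM MgCl2). Rate came from the fluorescence difference over 30 min, ex 525/em 598 nm.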
# Mm-Cpn inhibitor – inhibitors of Methanococcus maripaludis chaperonin TRiC (MmCpn) | AID 504842 | purified Mm-Cpn ATPase, ADP Transcreener TR-FRET | 330,000 compounds, 0.031% hits | Potency, µM (highest dose often 76.9 µM), inactives show top-dose activity, negative = inhibition, usual class: inhibitors; note: potency is the fitted concentration of half-maximal effect; nearly all actives have a fitted effect of over 80% in size
#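 Purified archaeal Mm-CPN (25nM final) preincubated 10 min at 37degC with compound, then 10uM ATP for 30 min at 37degC; ADP measured by HTRF Transcreener TR-FRET; buffer 30 mM TRIS pH 7.4, 100mM KCl, 5mM MgCl2, 1mM DTT.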
# VDR inh – blocks the human vitamin D receptor. P11473. VDR-SRC2-3 peptide fluorescence polarization, 2 h. Potency, µM, inactives show max response, negative = inhibition, most hits filed as inhibitors. 400,000 compounds, 0.93% hits; note: potency is the fitted concentration of half-maximal effect
# Target sequence (P11473 whole entry, looked up): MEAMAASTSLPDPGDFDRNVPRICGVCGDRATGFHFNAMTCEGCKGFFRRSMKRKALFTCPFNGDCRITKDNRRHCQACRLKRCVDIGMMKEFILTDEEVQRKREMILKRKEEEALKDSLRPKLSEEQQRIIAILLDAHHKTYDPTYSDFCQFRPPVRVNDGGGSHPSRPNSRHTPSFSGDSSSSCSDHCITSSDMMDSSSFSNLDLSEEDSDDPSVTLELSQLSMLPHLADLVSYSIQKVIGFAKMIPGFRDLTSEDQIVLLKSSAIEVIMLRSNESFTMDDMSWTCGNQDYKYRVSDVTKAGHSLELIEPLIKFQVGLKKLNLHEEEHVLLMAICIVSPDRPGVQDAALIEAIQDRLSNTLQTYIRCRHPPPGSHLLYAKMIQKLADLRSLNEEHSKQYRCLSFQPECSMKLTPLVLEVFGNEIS
#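 Fluorescence polarization assay of small-molecule disruption of VDR binding to coregulator peptide SRC2-3. Compounds and controls pin-transferred, then read after 2 h incubation at ambient room temperature.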
# PLK1 PBD block – PLK1 (human) polo-box domain binding inhibition; P53350; Plk1 PBD binding of FITC phosphopeptide, fluorescence polarization; Potency, µM, for inactives: max response, negative = inhibition, actives largely listed as inhibitors; 360,000 compounds, 2.8% hits; note: potency is the fitted concentration of half-maximal effect; series mostly up to about 57 µM; nearly all actives have a fitted effect of over 65% in size
# G9a block – inhibitors of human histone lysine methyltransferase G9a | 350,000 compounds, 8.8% hits | G9a H3K9 monomethylation, AlphaScreen, 2 h | Potency, µM (titrated, usually from 102 µM), inactives show at the highest dose activity, negative = inhibition, most hits filed as inhibitors | Q96KQ7; note: potency is the fitted concentration of half-maximal effect; nearly all actives have a fitted effect of over 75% in size
# Target sequence (Q96KQ7 913-1193 limits assumed): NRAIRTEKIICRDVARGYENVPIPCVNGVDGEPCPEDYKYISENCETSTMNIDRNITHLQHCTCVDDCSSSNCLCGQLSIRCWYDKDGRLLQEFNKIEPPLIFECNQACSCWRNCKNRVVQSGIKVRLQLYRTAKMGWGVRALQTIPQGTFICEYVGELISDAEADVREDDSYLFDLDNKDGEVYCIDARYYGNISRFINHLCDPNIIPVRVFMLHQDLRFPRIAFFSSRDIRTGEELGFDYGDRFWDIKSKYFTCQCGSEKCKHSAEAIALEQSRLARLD
#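 Enzyme 20 nM + cpd, 15 min RT; add b-H3K9 pep 500 nM / SAM 20 uM; 2 h RT; anti-H3K9me1 Ab 0.5 ug/mL + SA donor / anti-rabbit acceptor beads 20 ug/mL each, 10 min; AlphaScreen read.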
# Numbers without * were called inactive; u = inconclusive; x = no result given; [ ] = dose if it differs, or a comment. Shown are actives, neighbours in structure and some others; about 10% of the full set was active somewhere. Unless noted, calls come from the whole dose curve; as a rule, active = well fitted curve in the direction sought with a large enough effect; inconclusive = small, poorly fitted or top-dose-only effect, or another doubt; inactive = no such curve, though single readings can be large; an effect the other way counts as inactive or inconclusive. Unless noted, % is set by controls: 0 for no effect and ±100 for the full control effect.
SMILES,CCT chaperon mod,Sfp PPTase inh,Mm-Cpn inhibitor,VDR inh,PLK1 PBD block,G9a block
Cc1ccc(Cl)cc1NC(=O)C(C)n1nc(-c2ccccc2)ccc1=O (stereo unspecified),x,x,x,-13%,x,-5%[59 µM]
Cc1cc(N)n(-c2ccc(Oc3ccccc3)c(S(=O)(=O)O)c2)n1,-2,u,4%,0%,u,50µM*
COc1ccccc1N(CC(=O)Nc1ccccc1F)S(C)(=O)=O,x,x,x,5%,x,-21%[59 µM]
CC(C)(C)C(=O)NC(=S)NNC(=O)c1sc2ccccc2c1Cl,-1,4%,-3%,-18%,-24%,u
O=C(Nc1cccnc1)c1cc(-c2ccc(Cl)c(Cl)c2)on1,0,-7%,2%,-6%,0%,7%
Cc1ccc(N=Nc2ccc(O)c3ncccc23)cc1,-2,32%,2%,-2%,2%,u
O=C(/C=C/Nc1ccccc1C(F)(F)F)c1ccco1,-1,1%,0%,-10%,-24%,u
COc1ccc(Cl)cc1Nc1ccc2cc(S(=O)(=O)N3CCCCC3)ccc2n1,x,x,x,6%,x,5µM*
O=C(CSc1c2c(nc3ccccc13)CCC2)Nc1ccc(F)cc1F,x,x,x,-18%,x,6%[59 µM]
O=C(/C=C/c1ccccc1)Nc1cccc(C(=O)O)c1,-1,15%,0%,-4%,-8%,-1%
N#Cc1c(NC(=O)COC(=O)C2CC3C=CC2C3)oc(-c2ccccc2)c1-c1ccccc1 (stereo unspecified),-2,4%,-6%,-13%,-19%,7.1µM*
COCCN(C(=O)CN1CCc2ccccc2C1)c1c(N)n(Cc2ccccc2)c(=O)[nH]c1=O,-1,12%,-1%,-14%,-5%,40µM*
COc1ccc(C(=O)O)nc1C,0,45µM*,3%,-6%,-3%,-11%
CN(C)S(=O)(=O)c1ccc2c(c1)N(CC(=O)Nc1ccc(F)cc1)C(=O)CS2,x,x,x,10%,x,-20%[59 µM]
Cn1c(C(=O)N2CCN(Cc3ccccc3)CC2)cc2c(=O)n(C)c3ccccc3c21,1,9%,-30%,-7%,-12%,45µM*
COc1ccc2nc(C)cc(SCC(=O)N/N=C/c3ccc(O)c(O)c3)c2c1,1,-20%,-1%,16%,-5%,35µM*
COc1ccc(C(=O)C(/C=N/O)=N/Nc2ccc(F)cc2)cc1,-1,-2%,-1%,-6%,-8%,18µM*
O=C(c1cccc(Cl)c1)N(Cc1cccc(F)c1)C1CCS(=O)(=O)C1 (stereo unspecified),x,x,x,8%,x,-4%[59 µM]
CCN(C(=O)c1cc2c(=O)oc3ccc(C)cc3c2s1)c1ccccc1F,x,x,x,-5%,x,2%[59 µM]
CC(=O)Nc1ccc(S[C@@H](CCN2CC[C@H](C(C)(C)C)CCC2=O)c2ccccc2)cc1,-36*,x,-2%,u,8.4µM*,u
COC(=O)c1ccccc1NC(=O)NCc1ccncc1,0,1%,-2%,-2%,21µM*,x
CN(CCCNC(=O)c1cc2c(=O)n(C)c3ccccc3c2s1)Cc1ccccc1,x,x,x,-4%,x,-4%[59 µM]
N#CCCN(Cc1ccccc1)C(=O)c1nccnc1C(=O)O,-2,-5%,-1%,-8%,-26%,35µM*
COc1ccc2nc(NC(=O)CSc3nc(SC)ns3)sc2c1,0,-27%,-3%,14%,u,20µM*
CSc1ccc(CCNC(=O)Cn2nc(C)n3c(cc4sccc43)c2=O)cc1,x,x,x,-6%,x,7%[59 µM]
SMILES,CCT chaperon mod,Sfp PPTase inh,Mm-Cpn inhibitor,VDR inh,PLK1 PBD block,G9a block
CCN1CCN(CCNC(=O)c2ccc(/C=C3/Sc4ccccc4N(Cc4cccc(Cl)c4)C3=O)cc2)CC1,1,50µM*,1%,24%,-1%,40µM*
CCOc1cc(/C=C2\SC(=S)N(NC(=O)c3cccnc3)C2=O)ccc1O,-3,-7%,-3%,-5%,36%,10%[12.7 µM]
CCCCCSc1nc(O)cc(=O)[nH]1,-2,12%,2%,-27%,-10%,3%[12.7 µM]
O=C(c1ccc(Cl)cc1Cl)N1CCc2ccccc21,-1,8%,-3%,-14%,-4%,13%[59 µM]
CCOc1ccccc1NC(=O)CSc1nnc(CC)c(CC)n1,x,x,x,10%,x,6%[59 µM]
CCOC(=O)c1sc(NC(=O)c2cccnc2)c(C#N)c1C,1,0%,2%,2%,-6%,11µM*
Cc1ccc(S(=O)(=O)Nc2ccc(C(N)=O)cc2)cc1[N+](=O)[O-],1,-6%,0%,u,15µM*,x
CC1CCC2C(=O)N3C(CCC(C)[C@@H]3c3cccc(N4CCOCC4)c3)C(=O)N2C1c1cccc(N2CCOCC2)c1 (stereo partly specified),x,12%,x,x,x,x
O=C(NCc1n[nH]c(=S)n1-c1ccc(F)cc1)c1ccco1,0,-5%,2%,11%,-6%,22µM*
CC(=O)NS(=O)(=O)c1ccc(NC(=O)c2ccc3c(c2)NC(=O)CS3)cc1,-3,x,1%,-2%,-18%,x
CCSc1ncc(/C=N/Nc2ccc([N+](=O)[O-])cc2)n1C,1,-9%,1%,-1%,9%,u
Cc1ccc(/C=N/N(C)C2=NS(=O)(=O)c3ccccc32)o1,x,u,3%,x,x,40µM*
CN(C(=O)COC(=O)c1cccnc1Cl)C1CCCCC1,2,x,0%,-13%,6%,x
Cn1c(CSCCOc2ccccc2)n[nH]c1=S,1,-7%,1%,4%,2%,10µM*
CC(C)N(CCNS(=O)(=O)c1ccc(Cl)cc1)C(C)C,-1,-10%,1%,20%,2%,-3%[59 µM]
CCOCCCN1C(=O)CN(C2CCCCCC2)C(=O)C1c1ccc(OC(C)C)c(OC)c1 (stereo unspecified),x,x,x,7%,x,-25%[59 µM]
CN(Cc1nccn1C)C(=O)CC1C(=O)NCCN1Cc1ccc(F)cc1Cl (stereo unspecified),0,3%,1%,-6%,1%,40µM*
CC(C)CCn1nnnc1C(c1ccccc1)N1CCN(C)CC1 (stereo unspecified),-2,5%,-1%,-6%,-1%,1%[12.7 µM]
CCc1ccc(-c2nc(CS(=O)CC(=O)NCCc3ccc(C)cc3)c(C)o2)cc1 (stereo unspecified),x,x,x,9%,x,u
COc1ccc(CNC(=O)c2ccc(-c3nc(CSc4ccccc4)c(C)o3)cc2)c(OC)c1,x,x,x,16%,x,u
COC(=O)/C=C1\SC(=NC(=O)c2ccc(-c3ccccc3)cc2)NC1=O,1,x,-5%,-9%,19µM*,x
c1ccc2cc(-c3cc4ccccn4c3)ccc2c1,-4,6%,-1%,-26%,-3%,35µM*
CCOC(=O)c1c(NC(=O)c2cc3nc(-c4ccc(Br)cc4)cc(C(F)(F)F)n3n2)sc(C(C)=O)c1C,x,x,x,3%,x,u
CCOc1cc(C2C3=C(CCCC3=O)N(C)C3=C2C(=O)CCC3)cc(Cl)c1O,1,-3%,0%,-1%,-9%,u
CC(C)(C)c1cc(C(=O)N/N=C/c2ccc(-c3ccccc3[N+](=O)[O-])o2)n[nH]1,0,-7%,0%,u,u,40µM*
